Laboratory results taken from PubChem BioAssay AID504340 (NMMLSC, 2011).

Test: yeast TOR pathway CIT2-GFP reporter retest – flow cytometry, third cherry pick, single plex, confirmation (AID 504340);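 also: median GFP fluorescence over all cells with no mother versus daughter split; sample signal as a ratio to the plate DMSO mean so 100% equals DMSO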
Settings: S. cerevisiae CIT2-GFP strain, 3 h, at 10 µM, stronger effect = higher value;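 active = GFP response above 150% of the DMSO control; inconclusive = Under 70 cell events counted for a yeast strain; inactive = the rest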

GFP response vs DMSO, inactive:
COc1ccc(OC)c(N/C(C)=C/C(=O)c2ccccc2)c1 99.3%
COC(=O)c1cc(=O)c2cccc(OC)c2[nH]1 101%
Cc1cc(C)c2ccc(N)nc2c1O 99.3%
Cc1cccc(N/C=C/C(=O)c2ccc(Cl)cc2)c1 97.7%
Nc1nc(NCCOCCO)nc(Nc2cccc(F)c2)c1[N+](=O)[O-] 96.1%
CC(=O)NCCOc1cccc2cccnc12 104%
C/C(=N\NC(=O)c1cccc2ccccc12)c1cccnc1 91.2%
COc1ccc(N/C=C/C(=O)c2ccc(Cl)cc2)cc1 107%
Cc1cc(C)c(NC(=O)CC(=O)c2ccccc2)c(Cl)c1 92.8%
Cc1cccc(C)c1Nc1ncnc(N)c1[N+](=O)[O-] 103%
CC(=O)C(Cl)C(=O)Nc1ccccc1 (centres undefined) 121%
COCCCNc1nc(N)c([N+](=O)[O-])c(Nc2cc(OC)ccc2OC)n1 106%
CN(C)CCCNc1cc(O)c2ncccc2c1 112%
O=C(Nc1ccccc1)O/N=C1\CCCCC1c1ccc([N+](=O)[O-])cc1[N+](=O)[O-] (centres undefined) 101%
C=CCNc1nc(N)c([N+](=O)[O-])c(Nc2cccc(Cl)c2)n1 114%
CSc1nc(S(C)(=O)=O)nc2[nH]c(=O)[nH]c12 106%
O=C(O)c1ccc2cccc(O)c2n1 109%
CC1=CN2C(=N)/C(=C/c3ccco3)C(=O)N=C2S1 112%
Brc1ccc2ncnc(NCc3ccccc3)c2c1 112%
Cc1nc2c(O)cccc2cc1CO 101%
CCc1sc(C(=O)Nc2nc(-c3ccccn3)cs2)cc1C 109%
Cc1ccc(C(=O)Nc2nc(-c3ccccn3)cs2)o1 99.3%
O=C(Nc1cccc(Cl)c1)ON=C1c2ccccc2-c2ccccc21 101%
Cc1ccc(C(=O)/C=C/Nc2cccc(O)c2)cc1 109%
N#Cc1c(N)nc(N)nc1Nc1ccc(Br)cc1 99.3%
O=C(Nc1cccc2ccccc12)ON=C1CCCCC1 106%
COc1ccc(NC(=O)O/N=C2/CCCc3ccc(OC)cc32)cc1 104%
COc1ccccc1Nc1nc(NCCC(C)C)nc(N)c1[N+](=O)[O-] 114%
C/C(=N\NC(=O)c1ccccc1)c1ccccc1F 104%
COc1ccccc1Nc1nc(NCCCN(C)C)nc(N)c1[N+](=O)[O-] 107%
CC(=O)Nn1cnc2c(c1=O)C1(CCCC1)Cc1ccccc1-2 89.6%
O=C1c2ccccc2C(=O)c2c1cccc2N(CCO)CCO 92.8%
COc1ccccc1-c1cc(C(F)(F)F)nc(S(C)(=O)=O)n1 106%
CCCOCc1ccc(O)c2ncccc12 104%
O=C(Nc1ccccc1Cl)ON=C1c2ccccc2-c2ccccc21 116%
COc1ccc(OC)c2c(=O)cc(C(=O)O)[nH]c12 111%
COc1cccc(OCc2cc(C(=O)N3CCN(C)C(c4ccccc4)C3)no2)c1 (centres undefined) 97.7%
COc1ccc(N/C(C)=C/C(=O)c2ccccc2)cc1 94.5%
COC1=C/C(=C/c2c(N)n3cc(C)sc3nc2=O)C=CC1=O 124%
